# In the library only some 1.3% were active in any assay of this set; here they are far more common.
# CCHFV vOTU inh: CCHFV vOTU protease inhibitors, primary screen, biochemical, Pep-AMC substrate, fluorescence; Crimean-Congo hemorrhagic fever virus L polyprotein viral ovarian tumor (vOTU) protease …; inhibition, % at 11.5 µM; actives 0.55% (n = 370,000); AID 651958, 2012; in the data active = inhibition above about 30%; also: 0% = vehicle wells with enzyme and 100% = no enzyme wells
# SARS 3CLpro inh-1: SARS-CoV 3CLpro protease inhibitors, primary screen, biochemical, quenched FRET; AID 1706, 2009; inhibition, % at 6 µM; recombinant SARS-CoV 3CLpro, quenched FRET peptide cleavage; Replicase polyprotein 1ab (Severe acute respiratory syndrome coronavirus), P0C6X7; actives 0.14% (n = 290,000); in the data active = inhibition above about 12%
# SSB-PriA inh: inhibitors of Klebsiella pneumoniae PriA binding to SSB C-terminal tail, primary screen, biochemical, AlphaScreen. PriA–SSB C-terminal tail interaction (Klebsiella pneumoniae). AlphaScreen SSBct-PriA binding, biotinylated peptide. inhibition, % at 33 µM. actives 0.6% (n = 430,000); in the data active = inhibition mostly above about 37%, no sharp cut-off; inactive = mostly below about 20%;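 also: plate controls were negative control peptide for no effect and reference peptide for full effect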
# DUSP3 inh: VHR1 phosphatase inhibitors, primary screen, biochemical, absorbance, uHTS; inhibition, % at 13.3 µM; actives 0.52% (n = 290,000); recombinant VHR phosphatase, pNPP absorbance; Dual specificity protein phosphatase 3 (Homo sapiens), P51452; in the data active = inhibition above about 50%
# Vc quorum ag: inducers of Vibrio cholerae quorum light production without autoinducers, primary screen, BH1578 luxS cqsA deficient, single point | V. cholerae BH1578 lux reporter, luminescence, 6 h | activation, % at 18.7 µM | actives 0.16% (n = 350,000) | AID 588436, 2011; in the data active = activation mostly above about 9.7%, no sharp cut-off
# TcdB GH inh: TcdB glycohydrolase inhibitors, primary screen, biochemical, single point, plate reader | Toxin B (Clostridioides difficile), P18177 | TcdB glycohydrolase enzymatic assay | inhibition, % at 9.99 µM | actives 0.24% (n = 350,000) | AID 652162, 2013; in the data active = inhibition above about 10%
# SARS 3CLpro inh-2: confirmation of SARS coronavirus 3C-like protease inhibitors, retest, confirmation, biochemical. inhibition, % at 6 µM. shares compounds with SARS 3CLpro inh-1. actives 36% (n = 380). QFRET protease activity assay, 3CLpro; in the data active = inhibition above about 13%
# Active calls of the source: *; i = inactive; nt = no result given.
SMILES,CCHFV vOTU inh,SARS 3CLpro inh-1,SSB-PriA inh,DUSP3 inh,Vc quorum ag,TcdB GH inh,SARS 3CLpro inh-2
COc1ccc(CC(=O)NC(C)c2nnc(SCCOc3ccc(OC)cc3)n2C)cc1 (stereo unspecified),-6.9,18.1*,-16.2,-14.1,i,0.7,-4.4
CN(C)c1ccc(C(CN)N2CCN(c3ccccc3)CC2)cc1 (stereo unspecified),nt,nt,55.0,nt,nt,nt,nt
COc1ccc(COc2ccc(C3C(S(=O)(=O)c4ccccc4)CON3C)cc2OC)cc1 (stereo unspecified),12.1,13.8*,-2.0,39.3,-0.5,-0.1,4.0
O=C(c1ccc2nsnc2c1)N1CCC(Oc2ccc(C(F)(F)F)cn2)CC1,nt,nt,6.0,nt,nt,nt,nt
O=C(NCCc1csc2nc(-c3cccc(F)c3)nn12)C1CCCCC1,nt,nt,-14.0,nt,nt,nt,nt
COc1cccc(/C=N/NC(=O)c2nnn(-c3nonc3N)c2CN(C)c2ccccc2)c1,18.3,12.4*,nt,1.6,-0.2,2.6,-0.5
Cc1c(Cl)cccc1NS(=O)(=O)c1ccc2c(c1)C1C=CCC1C(c1ccc(C(=O)O)cc1)N2 (stereo unspecified),nt,2.6,23.6,46.4,-0.1,nt,nt
Cn1nccc1C(=O)N(Cc1cccnc1)c1nc2ccccc2s1,nt,nt,-1.0,nt,nt,nt,nt
CCC(C)C(=O)Nc1nc(C)c(-c2csc(Nc3cc(OC)ccc3OC)n2)s1 (stereo unspecified),16.8,4.5,28.8,51.2*,i,1.3,nt
Cc1ccc(/C=C/S(=O)(=O)N2CCC[C@H](Cc3nc(-c4cnccn4)no3)C2)cc1,nt,nt,-8.0,nt,nt,nt,nt
COc1ccc(C2C(C(=O)N3CCN(C)CC3)c3cc(OC)c(OC)cc3C(=O)N2C)cc1 (stereo unspecified),11.7,-1.9,1.5,-2.4,-0.2,0.2,nt
Cc1ccc(C(=O)O)cc1NC(=S)NC(=O)c1ccc(COc2ccccc2)cc1,0.7,15.9*,1.5,-1.5,i,0.0,13.2*
COc1ccc(C(=O)n2c(SC)nc3cc4c(cc32)OCCO4)cc1,9.5,12.4*,-14.4,27.7,-3.3,nt,92.3*
Cc1ccc(NC(=O)CN(C)C(=O)c2cccnc2Nc2cccc(C(F)(F)F)c2)cc1,11.8,12.6*,-20.8,17.9,i,-1.6,12.0
CCOC(=O)c1c(S(=O)(=O)NCCc2ccco2)c(C)n(C)c1C,15.5,-0.7,-5.5,12.9,i,0.9,nt
CCn1nc(NS(=O)(=O)c2ccccc2)c2cc3cc(C)ccc3nc21,15.8,12.4*,-11.2,-1.9,0.4,6.1,1.1
CCOC(=O)C1CCN(C(=O)c2ccc3c(c2)NC(=O)/C(=C\c2cccc(C)c2)S3)CC1,9.6,13.3*,-7.5,-2.4,-0.2,0.0,0.6
CC(C)(C)OC(=O)NCc1ccc(CNC(=O)c2[nH]cnc2C(=O)N[C@@H](Cc2ccccc2)C(=O)OC(C)(C)C)cc1,25.2,15.0*,-11.1,12.7,i,0.9,11.8
CC1CCN(c2ccc3nnc(CCC(=O)NCCCOC(C)C)n3n2)CC1,9.3,15.6*,-8.6,3.5,-0.1,-1.6,-0.6
CC(C)(C)c1ccc(S(=O)(=O)N=C2C=C(NS(=O)(=O)c3ccccc3)C(=O)c3ccccc32)cc1,nt,nt,33.4,nt,nt,nt,nt
COc1ccc(N2CCN(C(=O)c3cc(=O)[nH]c4ccccc34)CC2)cc1,-2.1,27.0*,-2.0,37.1,-0.3,0.7,26.7*
O=C(Nc1ccc(OCC(F)(F)C(F)F)c(C(F)(F)F)c1)c1ccccc1O,18.6,13.2*,-25.2,6.2,-0.3,nt,15.3*
c1ccc(-c2nn[nH]n2)cc1,-12.5,2.4,-11.0,-7.8,0.6,-0.1,nt
CC(C)(C)OC(=O)CNC(=O)c1[nH]cnc1C(=O)NC(c1ccccc1)c1ccccc1,12.3,12.7*,7.2,20.5,0.2,0.7,4.3
Cc1cc(S(=O)(=O)[C@@H](CNC(=O)Cc2cccc3ccccc23)c2cccs2)ccc1F,nt,nt,1.0,nt,nt,nt,nt
SMILES,CCHFV vOTU inh,SARS 3CLpro inh-1,SSB-PriA inh,DUSP3 inh,Vc quorum ag,TcdB GH inh,SARS 3CLpro inh-2
O=C(Nc1nc(C(=O)NCCOc2ccccc2)co1)c1ccncc1,nt,nt,-4.0,nt,nt,nt,nt
COc1ccccc1NC(=O)Cn1c2ccc(C)cc2c2ncn(Cc3ccccc3)c(=O)c21,nt,nt,-7.0,nt,nt,nt,nt
Cc1onc(-c2ccccc2)c1C(=O)NCc1ccco1,-14.4,4.5,-13.5,-2.4,-1.4,nt,nt
CS(=O)(=O)N1CCN(c2ccc([N+](=O)[O-])c(N3CCOCC3)c2)CC1,13.1,1.1,4.1,16.5,5.9,nt,nt
Cc1ccc2nc(-c3ccc(NC(=O)c4cc5nc(C)ccc5o4)cc3)sc2c1,nt,nt,-7.0,nt,nt,nt,nt
N#Cc1ccc(CSc2nnc(NC(=O)c3ccc4ncsc4c3)s2)cc1,4.2,13.3*,-16.1,3.9,-0.2,-0.7,43.3*
C/C(=N\NC(=O)c1ccc(Cl)c(Cl)c1)c1cccc(NC(=O)C(C)C)c1,10.5,22.6*,nt,17.7,4.8,nt,-0.5
O=C(NCc1cncc(-c2cccs2)c1)c1cc2ccccc2s1,nt,nt,-6.0,nt,nt,nt,nt
Cc1ccc(C(=O)c2c3ccc([N+](=O)[O-])cc3[n+]([O-])n2CCC(N)=O)cc1,11.6,12.4*,15.8,9.5,6.6,0.7,12.0
Cc1ccc(C(=O)n2cnc3ccccc32)cc1C,-11.5,19.4*,-15.3,-15.2,-8.3,4.4,26.4*
O=[N+]([O-])c1ccc(N2CCCCCC2)c2nonc12,13.6,-6.8,-12.8,3.5,-1.3,3.2,nt
S=C(c1ccc(-c2ccccc2Cl)o1)N1CCCCC1,2.7,26.5*,21.2,-4.7,0.7,nt,-7.0
O=C(O)c1cc(NN=C2c3ccccc3-c3ccccc32)ccc1Cl,17.4,13.7*,-3.6,-22.9,-0.1,0.5,11.1
Cc1cc(C)c(N(C(=O)Cn2nnc3ccccc32)C(C(=O)NC(C)(C)C)c2ccsc2)c(C)c1 (stereo unspecified),16.7,43.3*,6.1,6.2,i,nt,69.2*
Nc1ccc2c(c1)N(S(=O)(=O)c1ccc(F)cc1)CCC2,nt,nt,32.0,nt,nt,nt,nt
